The full ranking holds about 1,000 compounds; the median of “thermal shift dTm” is about 0.19, and the highest 2% start at about 1.7. Many of the other results were omitted from the sample, so the highest values are more common in it than they were. Calls of active or inactive are those of the source.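 The calls were made as follows: active = mean rise in melting temperature of at least 1 degC over same-plate control wells; inactive = below that, where a call was filed.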
molecular target: Sulfhydryl oxidase 1 (Homo sapiens) (UniProt O00391); test: QSOX1 binders by thermal stabilization, confirmation, QSOX1 inhibitor project, biophysical, protein thermal shift, single concentration (AID 1347422); conditions: recombinant hQSOX1 thermal shift, Sypro Orange, at 25 µM, stronger effect = higher value;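 also: dTm is compound Tm minus mean Tm of DMSO-only wells on that plate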
Sequence (O00391 whole entry, looked up): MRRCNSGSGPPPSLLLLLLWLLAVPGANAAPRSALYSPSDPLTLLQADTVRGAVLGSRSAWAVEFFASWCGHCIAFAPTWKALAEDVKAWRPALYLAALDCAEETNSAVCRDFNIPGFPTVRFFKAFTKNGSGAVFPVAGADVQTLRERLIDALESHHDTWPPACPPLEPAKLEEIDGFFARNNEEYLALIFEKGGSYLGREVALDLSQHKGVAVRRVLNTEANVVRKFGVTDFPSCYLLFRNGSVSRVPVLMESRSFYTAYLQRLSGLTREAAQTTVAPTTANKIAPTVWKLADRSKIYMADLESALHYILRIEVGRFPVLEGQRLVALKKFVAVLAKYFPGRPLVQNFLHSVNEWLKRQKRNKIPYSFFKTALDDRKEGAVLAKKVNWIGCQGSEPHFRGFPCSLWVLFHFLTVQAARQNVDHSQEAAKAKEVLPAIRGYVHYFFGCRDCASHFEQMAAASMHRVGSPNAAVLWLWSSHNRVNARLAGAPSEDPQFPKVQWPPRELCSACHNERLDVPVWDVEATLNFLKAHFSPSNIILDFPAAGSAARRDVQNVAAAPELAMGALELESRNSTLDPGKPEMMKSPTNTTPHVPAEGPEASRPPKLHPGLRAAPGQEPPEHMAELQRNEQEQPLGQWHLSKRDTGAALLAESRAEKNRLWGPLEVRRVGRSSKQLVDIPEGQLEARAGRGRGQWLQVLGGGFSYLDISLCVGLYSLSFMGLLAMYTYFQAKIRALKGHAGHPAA

First: NC(=O)c1ccc(-c2ccc3[nH]ccc3c2)nc1
Second: COc1ccc(-c2noc(-c3cccc(NC(C)=O)c3)n2)cc1
The thermal shift dTm of the first is higher: 0.79 °C for the first, 0.24 °C for the second.

Compared with `Cc1cc2ncn(CCCOc3ccc(Cl)cc3)c2cc1C`, `Cc1cc(OCCn2cc(C(=S)N3CCOCC3)c3ccccc32)ccc1Cl` is lower in thermal shift dTm: 0.11 °C for the first, 0.02 °C for the second.

Compared with `CC(C)N(Cc1nc(-c2ccc(Cl)cc2)no1)S(=O)(=O)c1ccc(F)cc1`, `CC(=O)Oc1ccc2cc(-c3ccc(Cl)cc3)c(=O)oc2c1` is higher in thermal shift dTm: 0.02 °C for the first, 0.11 °C for the second.

First: CCc1ccc(NC(=O)Nc2ccc(Br)cn2)cc1
Second: Cc1ccc(NC(=O)Nc2ccc(Br)cc2)nc1
The thermal shift dTm of the first is lower: 0.09 °C for the first, 0.28 °C for the second.

First: COc1ccc(NC(=O)Nc2ccc(C)cc2C)cc1
Second: COc1ccc(NC(=O)Nc2ccc(C)cc2)c(OC)c1
The thermal shift dTm of the first is lower: 0.05 °C for the first, 0.2 °C for the second.

First: COc1cccc(NC(=O)Nc2cccc3ccccc23)c1
Second: COc1cccc(NC(=O)Nc2ccc(Cc3ccncc3)cc2)c1
The thermal shift dTm of the first is lower: 0.01 °C for the first, 0.38 °C for the second.

Compared with `COc1ccc(C)cc1NC(=O)Nc1ccc(NC(C)=O)cc1`, `CC(=O)Nc1ccc(NC(=O)c2nnn(-c3cccc(Cl)c3)c2N)cc1` is lower in thermal shift dTm: 0.57 °C for the first, 0.55 °C for the second.

Going from `N/C(=N\c1nc(-c2cccs2)cc(C(F)(F)F)n1)Nc1ccc2c(c1)OCCO2` to `O=C(Nc1nc(-c2ccccc2)ns1)N1CCOc2ccc(Cl)cc2C1`, the thermal shift dTm falls from 0.35 °C to 0.23 °C.

Going from `COc1ccc(NC(=O)Nc2cccnc2)cc1` to `CSc1cccc(NC(=O)NCc2ccccn2)c1`, the thermal shift dTm falls from 0.28 °C to 0.18 °C.

First: Cc1nnc(NC(=O)c2ccc(NC(=O)c3ccco3)cc2)s1
Second: COc1ccc(NC(=O)c2ccoc2)cc1Cl
The thermal shift dTm of the first is higher: 0.7 °C for the first, 0.23 °C for the second.

First: O=C(Nc1nccs1)c1ccccc1OCc1ccccc1
Second: c1ccc(COc2ccc(-c3noc(-c4ccccn4)n3)cc2)cc1
The thermal shift dTm of the first is higher: 0.37 °C for the first, 0.01 °C for the second.

First: CCc1sc(NC(=O)Cc2ccc(F)cc2)nc1-c1ccccc1
Second: O=C(CCc1ccccc1)Nc1cccc(-c2nc3ccccc3s2)c1
The thermal shift dTm of the first is lower: 0.17 °C for the first, 0.59 °C for the second.

First: O=S(=O)(NCCSC1CCCCC1)c1ccc(Cl)cc1
Second: COc1ccc2c(c1OC)C(=O)N(c1ccc(Cl)cc1)C2
The thermal shift dTm of the first is lower: 0.11 °C for the first, 0.81 °C for the second.

First: Cc1ccccc1NC(=S)NCCC(c1ccccc1)c1ccccc1
Second: Cc1ccc2ccc(C(Nc3ccccn3)c3ccc(Cl)cc3)c(O)c2n1 (centres undefined)
The thermal shift dTm of the first is lower: 0.02 °C for the first, 0.57 °C for the second.

Going from `Cc1ncc(CNc2ccc(-c3nc4ccccc4[nH]3)cc2)cn1` to `O=C(Nc1cccc(-c2nc3ccccc3[nH]2)c1)C1CCCO1` (centres undefined), the thermal shift dTm falls from 0.14 °C to 0.02 °C.

Going from `CCCN(CC1CC1)C(=O)c1cc(COc2ccc(OC)cc2Cl)on1` to `CCCn1c(=O)[nH]c(=O)c2c(-c3cccc4ccccc34)ccnc21`, the thermal shift dTm rises from 0.09 °C to 0.25 °C.

With `O=c1[nH]c(SCc2ccc(Cl)c(Cl)c2)nc2ccccc12` the thermal shift dTm was 0.11 °C.

With `COc1ccc(OC)c(NC(=O)Nc2cccc(NC(C)=O)c2)c1` the thermal shift dTm was 1.91 °C (active).
With `COc1ccc(NC(=O)Nc2ccc(C(C)=O)cc2)c(C)c1` the thermal shift dTm was 2.14 °C (active).
For `COc1ccc(NC(=O)Nc2cccc(Cn3cc(Cl)cn3)c2)cc1`, the thermal shift dTm was 2.14 °C (active).
In the case of `CC(=O)Nc1ccc(C(=O)CSc2ccc3ccccc3n2)cc1`, the thermal shift dTm is reported as 1.22 °C (active).
For `Cc1ccc(NC(=O)Nc2ccc3snnc3c2)cc1`, the thermal shift dTm was -0.45 °C (inactive).
In the case of `C=CCc1c(C)nc2c(-c3ccccc3)cnn2c1NCc1cccnc1`, the thermal shift dTm is reported as -0.08 °C (inactive).
With `c1cc(NCc2ccc3c(c2)OCO3)cc(-c2nc3ccccc3[nH]2)c1` the thermal shift dTm was 2.39 °C (active).
`COc1ccc(C(=O)Nc2ccc(NC(C)=O)cc2)cc1C` was tested, and the thermal shift dTm was 1.48 °C (active).
With `COc1ccc(C(=O)Nc2ccc(Cl)c(C)n2)cc1Cl` the thermal shift dTm was 1.85 °C (active).
For `O=C(CN(c1ccccc1F)S(=O)(=O)c1ccccc1)Nc1ccc(F)cc1F`, the thermal shift dTm was -0.03 °C (inactive).
With `Cc1cc(N(C)C)nc(N2CCN(C(=O)Nc3cccc(F)c3)CC2)n1` the thermal shift dTm was -0.08 °C (inactive).

From PubChem BioAssay AID1347422 (Sanford-Burnham Center for Chemical Genomics, 2020)
